A short description of assay [1]: qHTS assay to identify small molecule antagonists of the thyroid receptor (TR) signaling pathway (AID 743065). Note: nearly all actives have a fitted effect of over 55% in size. Note: potency is the fitted concentration of half-maximal effect. The method in brief:
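Antagonism measured as loss of luciferase signal in GH3 cells stably carrying a TRE-luciferase reporter, co-treated with compound and T3 (1 nM final) for 23.5 h at 37 C. Viability was read in the same well by CellTiter-Fluor.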
Background: qHTS replaces the single test concentration by a dilution series.

Assay [2] deals with thyroid hormone receptor (rat, GH3 cells). Description: qHTS assay to identify small molecule agonists of the thyroid receptor (TR) signaling pathway (AID 743066; calls by dose curve).
Assay [3] is described as follows: qHTS assay to identify small molecule antagonists of the estrogen receptor alpha (ER-alpha) signaling pathway - cell viability counter screen (AID 743074; calls by dose curve;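 note: HEK293 cells carrying ER-alpha-UAS-bla reporter stimulated with 17beta-estradiol; nearly all actives have a fitted effect of over 45% in size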).
The nature of assay [4]: qHTS assay to identify small molecule antagonists of the estrogen receptor alpha (ER-alpha) signaling pathway using the BG1 cell line - cell viability counter screen (AID 743081).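 Note: compound given together with 17beta-estradiol as the ER stimulus; nearly all actives have a fitted effect of over 45% in size.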
The target in the next assay is Aromatase (Homo sapiens) (UniProt P11511). Description: qHTS assay to identify aromatase inhibitors (AID 743083). Note: nearly all actives have a fitted effect of over 55% in size. Note: potency is the fitted concentration of half-maximal effect.
Chain of Aromatase (Homo sapiens) (P11511 whole entry, looked up): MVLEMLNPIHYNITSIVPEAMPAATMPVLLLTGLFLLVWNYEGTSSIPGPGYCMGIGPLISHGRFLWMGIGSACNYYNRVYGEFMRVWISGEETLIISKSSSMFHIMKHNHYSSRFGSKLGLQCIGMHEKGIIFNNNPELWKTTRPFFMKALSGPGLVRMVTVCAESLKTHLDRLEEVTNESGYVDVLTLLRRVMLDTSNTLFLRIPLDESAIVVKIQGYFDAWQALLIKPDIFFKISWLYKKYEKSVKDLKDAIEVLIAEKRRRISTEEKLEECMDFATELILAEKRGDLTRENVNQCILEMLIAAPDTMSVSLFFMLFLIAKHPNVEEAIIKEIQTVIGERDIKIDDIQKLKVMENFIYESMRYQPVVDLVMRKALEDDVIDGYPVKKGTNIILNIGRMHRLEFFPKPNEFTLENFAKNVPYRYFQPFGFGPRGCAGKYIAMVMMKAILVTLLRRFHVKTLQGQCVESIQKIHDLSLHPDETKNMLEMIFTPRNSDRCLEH
The nature of assay [5]: qHTS assay to identify aromatase inhibitors - cell viability counter screen (AID 743084).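 Note: cells stimulated with testosterone during compound exposure; nearly all actives have a fitted effect of over 55% in size.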
A short description of assay [6]: qHTS assay to identify small molecule that activate the aryl hydrocarbon receptor (AhR) signaling pathway - cell viability counter screen (AID 743086). Note: nearly all actives have a fitted effect of over 45% in size. The method in brief: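 Cytotoxicity counter screen: CellTiter-Fluor signal (30 min, 37 C) in 4000 HepG2 cells/well carrying the DRE-luciferase reporter, following 24 h compound exposure at 37 C.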
Assay [7] has as its target Peroxisome proliferator-activated receptor gamma (Homo sapiens) (UniProt P37231). Description: qHTS assay to identify small molecule agonists of the peroxisome proliferator-activated receptor gamma (PPARg) signaling pathway (AID 743094; active = well fitted activation curve with a large enough effect in the signal ratio in the repeat runs, not every such curve was filed as active; inconclusive = weak or mixed curves, or effect the other way; inactive = no such curve, though single readings can be large or run the other way; the % refers to the signal ratio; note: potency is the fitted concentration of half-maximal effect). The method, boiled down: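 GeneBLAzer PPARg UAS-bla HEK293H cells were plated, rested 5 h, then exposed to compounds for 17 h at 37C. Beta-lactamase activity was read by LiveBLAzer B/G FRET substrate fluorescence after 1 h at room temperature.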

For assay [8] the target is unchanged. Description: qHTS assay to identify small molecule antagonists of the peroxisome proliferator-activated receptor gamma (PPARg) signaling pathway (AID 743191; calls by dose curve; note: nearly all actives have a fitted effect of over 30% in size). The method, boiled down:
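Beta-lactamase reporter under UAS control in HEK293H PPARg-bla cells; compound treatment 17 h at 37C. Read-out: fluorescence intensity after 1 h room-temperature incubation with LiveBLAzer B/G FRET substrate.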

Assay [9] in a line: qHTS assay to identify small molecule antagonists of the peroxisome proliferator-activated receptor gamma (PPARg) signaling pathway - cell viability counter screen (AID 743194). Note: nearly all actives have a fitted effect of over 55% in size. The note with it: Potency: co-treated with 50 nM rosiglitazone unless noted. The method, boiled down: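 Viability was measured as CellTiter-Glo luminescence in GeneBLAzer PPARg UAS-bla HEK293H cells. These cells had been exposed 17 h at 37 C to compounds together with rosiglitazone at 50 nM final, with the beta-lactamase readout taken in the same wells.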

The nature of assay [10]: qHTS assay for small molecule agonists of the antioxidant response element (ARE) signaling pathway (AID 743202; active = well fitted activation curve with a large enough effect in the signal ratio in the repeat runs, not every such curve was filed as active; inconclusive = weak or mixed curves, or effect the other way; inactive = no such curve, though single readings can be large or run the other way; the % refers to the signal ratio). The method in brief: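 An ARE-responsive beta-lactamase gene stably integrated in HepG2 cells serves as reporter. After 5 h plating and 16 h compound incubation at 37 C, fluorescence of the B/G FRET substrate was measured.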
Assay [11] can be described thus: qHTS assay for small molecule agonists of the antioxidant response element (ARE) signaling pathway - cell viability counter screen (AID 743203; calls by dose curve; note: nearly all actives have a fitted effect of over 55% in size; note: potency is the fitted concentration of half-maximal effect). The method in brief: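 ARE-bla HepG2 cells were plated, rested 5 h at 37C/5% CO2, then exposed to compounds in DMSO for 16 h. Viability was read as CellTiter-Glo luminescence after 30 min at room temperature, in the same wells as the ARE screen.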

Assay [12] can be described thus: qHTS assay for small molecule activators of the heat shock response signaling pathway - cell viability counter screen (AID 743209). Note: nearly all actives have a fitted effect of over 50% in size. The method, boiled down: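 HSE-bla HeLa cells plated overnight, then exposed to Tox21 compounds (23 nL in DMSO) for 5 h at 37 C. After the bla reporter read, CellTiter-Glo was added in the same wells and luminescence read after 30 min at room temperature.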

A short description of assay [13]: qHTS assay for small molecule activators of the heat shock response signaling pathway (AID 743210; active = well fitted activation curve with a large enough effect in the signal ratio in the repeat runs, with a control signal flat, not every such curve was filed as active; inconclusive = weak or mixed curves; the % refers to the signal ratio; note: potency is the fitted concentration of half-maximal effect;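 for activation: HeLa cells with beta-lactamase reporter driven by heat shock elements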). The method in brief: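 In HSE-bla HeLa cells, 5 h compound incubation (37 C) precedes addition of LiveBLAzer B/G substrate; after 2.5 h at room temperature, fluorescence intensity indicates reporter induction.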
Assay [14] is described as follows: qHTS assay to identify small molecule agonists of the peroxisome proliferator-activated receptor delta (PPARd) signaling pathway - cell viability counter screen (AID 743211). Note: nearly all actives have a fitted effect of over 55% in size. Note: potency is the fitted concentration of half-maximal effect. The method, boiled down: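 In the same wells used for beta-lactamase reporter measurement, cytotoxicity is scored by CellTiter-Glo. HEK293H PPARd-bla cells receive compound for 17 h at 37C following a 5 h settling period.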

Assay [15] addresses Estrogen receptor (Homo sapiens) (UniProt P03372). As to the kind of experiment: qHTS assay to identify small molecule agonists of the estrogen receptor alpha (ER-alpha) signaling pathway using the BG1 cell line (AID 743079). Note: nearly all actives have a fitted effect of over 20% in size. Note: potency is the fitted concentration of half-maximal effect. The settings on record: BG1Luc4E2 cells, ERE-luciferase agonist, 22 h; activation: at 70.3 µM (top of the series) unless noted.
The target is the same in assay [16]. Description: qHTS assay to identify small molecule agonists of the estrogen receptor alpha (ER-alpha) signaling pathway (AID 743075; calls by dose curve; note: potency is the fitted concentration of half-maximal effect).
Assay [17] in a line: qHTS assay to identify small molecule antagonists of the estrogen receptor alpha (ER-alpha) signaling pathway using the BG1 cell line (AID 743080; calls by dose curve;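 note: BG1 cells stimulated with 17beta-estradiol alongside compound; nearly all actives have a fitted effect of over 25% in size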; note: potency is the fitted concentration of half-maximal effect). The method in brief:
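Luminescence from a 4×ERE-luciferase reporter in BG1-Luc-4E2 cells served as read-out. Cells, pre-cultured 5 days in stripped-serum phenol-red-free medium, were exposed to compound with 17beta-estradiol co-stimulation for 21.5 h at 37 C.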

Assay [18] deals with Aryl hydrocarbon receptor (Homo sapiens) (UniProt P35869). Description: qHTS assay to identify small molecule that activate the aryl hydrocarbon receptor (AhR) signaling pathway (AID 743085).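 For activation: HG2L7.5c1 human HepG2 liver cells with stably integrated DRE-driven firefly reporter.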 Note: nearly all actives have a fitted effect of over 15% in size. Note: potency is the fitted concentration of half-maximal effect. The method, boiled down: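 Stably transfected human liver carcinoma cells (HG2L7.5c1; 20 DRE-firefly luciferase) were incubated 5 h, dosed, and kept 24 h at 37C. Agonism was scored from increased luciferase luminescence.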
Chain of Aryl hydrocarbon receptor (Homo sapiens) (P35869 whole entry, looked up): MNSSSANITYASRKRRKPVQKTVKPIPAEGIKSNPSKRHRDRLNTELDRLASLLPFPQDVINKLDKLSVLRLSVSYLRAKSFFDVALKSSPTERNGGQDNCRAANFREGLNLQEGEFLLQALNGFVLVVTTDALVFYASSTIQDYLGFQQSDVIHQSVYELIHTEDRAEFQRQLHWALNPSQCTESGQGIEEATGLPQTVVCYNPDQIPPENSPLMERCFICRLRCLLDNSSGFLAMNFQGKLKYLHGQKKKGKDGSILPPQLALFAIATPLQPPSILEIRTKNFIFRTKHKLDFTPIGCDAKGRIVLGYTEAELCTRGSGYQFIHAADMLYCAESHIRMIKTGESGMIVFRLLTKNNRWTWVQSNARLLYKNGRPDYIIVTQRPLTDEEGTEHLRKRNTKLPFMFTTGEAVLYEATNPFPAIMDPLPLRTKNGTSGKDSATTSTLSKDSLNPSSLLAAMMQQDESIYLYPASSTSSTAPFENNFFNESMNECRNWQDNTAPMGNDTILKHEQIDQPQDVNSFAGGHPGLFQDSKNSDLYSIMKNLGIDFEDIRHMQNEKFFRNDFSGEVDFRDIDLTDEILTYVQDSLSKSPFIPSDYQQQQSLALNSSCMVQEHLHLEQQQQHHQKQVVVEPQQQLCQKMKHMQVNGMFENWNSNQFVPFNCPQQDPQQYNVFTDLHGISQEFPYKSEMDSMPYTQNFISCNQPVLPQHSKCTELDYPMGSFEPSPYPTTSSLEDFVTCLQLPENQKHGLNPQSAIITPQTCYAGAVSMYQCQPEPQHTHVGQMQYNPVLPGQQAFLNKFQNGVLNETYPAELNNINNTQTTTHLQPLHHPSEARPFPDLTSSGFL

Assay [19] has as its target Estrogen receptor (Homo sapiens) (UniProt P03372). As to the kind of experiment: qHTS assay to identify small molecule antagonists of the estrogen receptor alpha (ER-alpha) signaling pathway (AID 743069; active = well fitted curve in the direction sought with a large enough effect in the signal ratio in the repeat runs, not every such curve was filed as active; inconclusive = weak or mixed curves, or effect the other way; inactive = no such curve, though single readings can be large or run the other way; the % refers to the signal ratio; note: potency is the fitted concentration of half-maximal effect). The method, boiled down:
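Compound effects are measured against 17beta-estradiol stimulation in HEK293 cells with a UAS-controlled beta-lactamase reporter for ER-alpha. Exposure lasts 18 hr at 37C; LiveBLAzer B/G FRET substrate follows for 2 hr at room temperature.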

This passage reports Potency and activation results from PubChem BioAssay (Tox21).

Where “and” joins values, the source holds several entries; their conditions need not be identical. Equal values may be shown once. The source holds several records for some structures; these can differ, active in one and inactive in another. Calls of active or inactive are those of the source. Unless noted, calls come from the whole dose curve; as a rule, active = well fitted curve in the direction sought with a large enough effect in the repeat runs; inconclusive = weak or mixed curves; inactive = no such curve, though single readings can be large; an effect the other way counts as inactive or inconclusive.
% is set by controls: 0 for no effect and ±100 for the full control effect.

Chain of Peroxisome proliferator-activated receptor gamma (Homo sapiens) (P37231 whole entry, looked up): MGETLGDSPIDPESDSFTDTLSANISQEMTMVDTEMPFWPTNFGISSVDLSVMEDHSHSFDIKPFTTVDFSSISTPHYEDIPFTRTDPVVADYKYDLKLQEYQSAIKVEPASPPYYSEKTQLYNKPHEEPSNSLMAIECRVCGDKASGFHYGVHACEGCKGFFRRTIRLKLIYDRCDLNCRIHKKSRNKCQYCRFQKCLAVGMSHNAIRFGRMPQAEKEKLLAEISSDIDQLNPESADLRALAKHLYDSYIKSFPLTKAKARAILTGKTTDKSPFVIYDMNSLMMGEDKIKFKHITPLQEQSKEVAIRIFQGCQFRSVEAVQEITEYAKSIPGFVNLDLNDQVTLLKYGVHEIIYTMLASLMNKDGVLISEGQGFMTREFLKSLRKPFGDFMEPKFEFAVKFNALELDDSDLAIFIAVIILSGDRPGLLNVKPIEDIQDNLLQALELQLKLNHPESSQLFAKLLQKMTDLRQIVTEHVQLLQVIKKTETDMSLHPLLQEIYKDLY
Chain of Estrogen receptor (Homo sapiens) (P03372 whole entry, looked up): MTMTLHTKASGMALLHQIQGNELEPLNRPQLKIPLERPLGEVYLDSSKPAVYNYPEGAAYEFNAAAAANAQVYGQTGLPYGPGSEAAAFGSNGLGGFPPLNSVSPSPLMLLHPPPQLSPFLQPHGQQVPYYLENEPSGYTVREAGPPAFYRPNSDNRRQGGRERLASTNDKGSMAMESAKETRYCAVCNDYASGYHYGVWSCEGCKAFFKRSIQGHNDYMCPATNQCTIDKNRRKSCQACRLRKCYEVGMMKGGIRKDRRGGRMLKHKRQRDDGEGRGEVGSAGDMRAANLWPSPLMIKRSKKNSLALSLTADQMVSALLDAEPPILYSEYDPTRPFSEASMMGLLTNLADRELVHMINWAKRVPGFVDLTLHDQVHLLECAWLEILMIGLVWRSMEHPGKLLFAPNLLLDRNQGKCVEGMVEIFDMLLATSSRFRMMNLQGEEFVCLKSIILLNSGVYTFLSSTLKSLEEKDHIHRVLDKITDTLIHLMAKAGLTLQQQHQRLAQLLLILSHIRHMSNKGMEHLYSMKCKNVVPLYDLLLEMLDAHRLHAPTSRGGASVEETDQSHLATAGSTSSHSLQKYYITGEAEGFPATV

Consider `CO[Si](CCCNCCN)(OC)OC`, for which the Potency entry (in assay [1]; in assay [2]; in assay [3]; in assay [4]; with Aromatase (Homo sapiens); in [5]) was “inactive” each time. The Potency entry in [6], in assay [7], in assay [8], in assay [9], in assay [10] and in assay [11] was “inactive” throughout. In addition, the Potency result in [12], in assay [13] and in assay [14] was “inactive” in each case.

For `CCOC(=O)CC(=O)OCC`, the Potency entry in assay [1], in assay [2], in assay [4], in assay [6], in [9] and in assay [11] was “inactive” throughout. The Potency result in assay [12] and in assay [13] was “inactive” throughout.

As to `CC[N+](CC)(CC(=O)Nc1c(C)cccc1C)Cc1ccccc1`, the Potency entry (in assay [3]; in [4]; with Aromatase (Homo sapiens); in [5]; in [6]; in [7]) was “inactive” each time. Also, the Potency result in assay [8], in [9], in assay [11] and in assay [14] was “inactive” in each case.

As for `Nc1nc(N)c2nc(-c3ccccc3)c(N)nc2n1`, the Potency is 55.1 µM (active) and 54.5 µM (active) in assay [1]; “inactive and 68.6 µM (active)” in [15]; 23.9 µM (active) in assay [7]; 27.6 µM (active) and 17.2 µM (active) in assay [11]; 37.1 µM (active) and 29.7 µM (active) and 26.6 µM (active) in [13]. Besides, the Potency entry (in [2]; in the assay with Aromatase (Homo sapiens); in assay [6]; in [9]; in assay [12]) was “inactive” each time.

As for `O=c1c(O)c(-c2ccc(O)c(O)c2)oc2cc(O)cc(O)c12`, the Potency result (in assay [2]; in assay [3]; in assay [17]; in assay [4]; with Aromatase (Homo sapiens); in assay [5]) was “inactive” throughout. For the same molecule, the Potency entry in assay [6], in assay [7], in assay [8], in assay [9], in assay [11] and in assay [12] was “inactive” each time. In [14], the Potency result is “inactive”. For the same molecule, the Potency in assay [16] is 24.6 µM [inconclusive] (active) [middle of 4 runs]; in [15], 29.8 µM (active) and 68.7 µM (active); in assay [18], 61.2 µM (active) and 54.9 µM (active) and 61.1 µM (active). The activation in assay [15] was 18.1% [at 95 µM] (active).

As to `CCN(CC)CCNC(=O)c1ccc(N)cc1`, the Potency result (in [1]; in assay [2]; in [3]; in [4]; with Aromatase (Homo sapiens); in [5]) was “inactive” throughout. Besides, the Potency entry in [18], in assay [6], in assay [9], in assay [11], in [12] and in assay [13] was “inactive” each time.

As for `CC(CN1c2ccccc2Sc2ccccc21)N(C)C` (configuration not stated), the Potency was 26.6 µM (active) and 27.6 µM (active) and 61.1 µM (active) in assay [1]; “inactive and 61.8 µM (active)” in the assay with Aromatase (Homo sapiens); 68.6 µM (active) and inactive in assay [11]; 49.5 µM (active) and 21.9 µM (active) in assay [14]. Further, the Potency entry in assay [2], in assay [4], in [5], in [18], in [6] and in assay [7] was “inactive” in each case. Further, the Potency result in assay [10] and in assay [13] was “inactive” throughout.

As for `CC(=O)Nc1ccc(CC(=O)O)cc1`, the Potency entry in assay [19], in [3], in assay [16], in assay [15], in [17] and in [4] was “inactive” in each case. Moreover, the Potency result (with Aromatase (Homo sapiens); in [5]; in assay [18]; in assay [6]; in assay [7]; in assay [8]) was “inactive” throughout. In addition, the Potency entry in [9], in [10], in assay [11], in [13] and in assay [14] was “inactive” in each case.

Regarding `Cc1nnc(NS(=O)(=O)c2ccc(N)cc2)s1`, the Potency entry in assay [19], in [3], in [16], in assay [15], in assay [17] and in assay [4] was “inactive” each time. The Potency result (with Aromatase (Homo sapiens); in [5]; in [18]; in [6]; in [7]; in assay [8]) was “inactive” throughout. In addition, the Potency result in assay [9], in assay [11], in [12], in assay [13] and in assay [14] was “inactive” in each case.

Turning to `N[C@@H](Cc1cc(I)c(Oc2ccc(O)c(I)c2)c(I)c1)C(=O)O`, the Potency is 23.9 µM [inconclusive] (active) and inactive in [19]; 9.51 µM [activator] (active) and inactive and 51 µM [fluorescent] (active) in [16]; 37.1 µM (active) and 40.2 µM (active) in assay [15]; 26.6 µM (active) and inactive and 8.02 µM (active) in assay [17]. The Potency entry (in [3]; in assay [4]; with Aromatase (Homo sapiens); in assay [5]; in [6]; in assay [7]) was “inactive” each time. Moreover, the Potency result in assay [9], in [11], in [12] and in assay [13] was “inactive” in each case.

With `CC/C(C)=N/O`, the Potency result in assay [1], in [2], in assay [3], in assay [4], in assay [6] and in [9] was “inactive” in each case. Further, the Potency entry in assay [10], in assay [11], in assay [12], in assay [13] and in assay [14] was “inactive” throughout.

`CS(=O)(=O)c1ccc(Cl)cc1`: the Potency result (in [1]; in assay [2]; in assay [3]; in assay [4]; with Aromatase (Homo sapiens); in assay [5]) was “inactive” each time. The Potency entry in assay [18], in assay [6], in [9], in assay [10], in [11] and in assay [12] was “inactive” throughout. Further, the Potency entry in assay [13] and in [14] was “inactive” in each case.
